Most compounds without a hit are left out; they make up all but 19% or so of the library.
TGFb SMAD3 inh: inhibitors of TGF-b signaling; Potency, µM (doses to about 46.1 µM), inactives show top-dose activity, negative = inhibition, most hits filed as inhibitors; HepG2 CAGA-GFP TGF-b/SMAD3 reporter, GFP fluorescence, 18 h; TGF-beta stimulated, 500 pg/mL final; 410,000 tested, 1.2% active; AID 588855; note: potency is the fitted concentration of half-maximal effect; % is set by controls: 0 for no effect and ±100 for the full control effect; nearly all actives have a fitted effect of over 65% in size
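Per well, imaged GFP fluorescence of HEPG2 CAGA-GFP cells gives the signal; cells get compound, then TGF-beta (500 pg/mL final), 18 h at 37 degrees C; %Activity versus -TGF-beta and +DMSO controls.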
TDP1 cell CPT: growth inhibition of DT40 Tdp1-/-;hTDP1 cells with camptothecin (screen for TDP1 inhibitors). chicken DT40 Tdp1-/-;hTDP1 cells + 20 nM CPT, ATP luminescence, 48 h. Potency, µM (highest dose often 46.2 µM), for the others: at the highest dose activity change, negative = growth inhibition, most hits filed as inhibitors. 420,000 tested, 12% active. AID 686979; note: potency is the fitted concentration of half-maximal effect; % is set by controls: 0 for no effect and ±100 for the full control effect; nearly all actives have a fitted effect of over 55% in size
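Cell growth measured by CellTiter-Glo luminescence after a minimum 48 h, 37 C compound exposure with 20 nM CPT in Tdp1-knockout DT40 cells stably expressing hTDP1, seeded 400/well; qHTS titration format.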
IL-1B inflam inh: inflammasome signaling inhibition, IL-1 beta readout; THP-1 LPS/ATP IL-1B secretion, AlphaLISA, 16 h; hits give low values; activity change, % at 57.5 µM; 360,000 tested, 4.7% active; AID 743279; in the data active = activity change below about -50%; inconclusive = mostly about -30% to -49%; note: % is set by controls: 0 for no effect and ±100 for the full control effect
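Secreted IL-1B measured by AlphaLISA bead assay after 16 h compound exposure of THP-1 cells; compounds (final up to 57.5 uM) added 1 h before LPS (250 ng/mL) and ATP (1.25 mM) stimulation; lower signal means less secretion.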
DT40 TDP1 no CPT: qHTS for Inhibitors of human tyrosyl-DNA phosphodiesterase 1 (TDP1): qHTS in cells in absence of CPT | Potency, µM (titrated, usually from 46.2 µM), for the others: at the top dose activity change, negative = growth inhibition, usual class: inhibitors | AID 686978, 2013 | 420,000 tested, 15% active | DT40 Tdp1-/- hTDP1 cells, no CPT, ATP luminescence, 48 h; note: potency is the fitted concentration of half-maximal effect; % is set by controls: 0 for no effect and ±100 for the full control effect; nearly all actives have a fitted effect of over 55% in size
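Camptothecin absent (DMSO only). Human TDP1-complemented DT40 knockout cells, 400 cells/well, 37 °C for minimum 48 hr; ATP measured via CellTiter-Glo, 30 min dark incubation, luminescence.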
HepG2 tox: kills HepG2 cells in TGF-b inhibitor counter-screen; HepG2 CAGA-GFP viability, ATP luminescence, 18 h; Potency, µM (series often up to 46.1 µM), for the others: at the top dose activity change, negative = cytotoxicity, hits mostly cytotoxic; 410,000 tested, 0.76% active; AID 588856; note: potency is the fitted concentration of half-maximal effect
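CellTiter-Glo luminescence gave cytotoxicity after 18 hours at 37 degrees C. The cells were HepG2 CAGA-GFP in 1% FBS DMEM, stimulated with 500 pg/mL TGF-beta after compound addition. %Activity was normalised to no-cell wells (complete cell-killing) and DMSO (no toxicity), and curves were fitted and classified.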
TDP1 block: blocks human tyrosyl-DNA phosphodiesterase 1. Q9NUW8. recombinant TDP1, AlphaScreen DNA substrate cleavage. Potency, µM (series often up to 130 µM), without a hit: at the highest dose activity change, negative = inhibition, most hits filed as inhibitors. 350,000 tested, 0.28% active. AID 485290; note: potency is the fitted concentration of half-maximal effect; % is set by controls: 0 for no effect and ±100 for the full control effect; nearly all actives have a fitted effect of over 40% in size
Target sequence (Q9NUW8 whole entry, looked up): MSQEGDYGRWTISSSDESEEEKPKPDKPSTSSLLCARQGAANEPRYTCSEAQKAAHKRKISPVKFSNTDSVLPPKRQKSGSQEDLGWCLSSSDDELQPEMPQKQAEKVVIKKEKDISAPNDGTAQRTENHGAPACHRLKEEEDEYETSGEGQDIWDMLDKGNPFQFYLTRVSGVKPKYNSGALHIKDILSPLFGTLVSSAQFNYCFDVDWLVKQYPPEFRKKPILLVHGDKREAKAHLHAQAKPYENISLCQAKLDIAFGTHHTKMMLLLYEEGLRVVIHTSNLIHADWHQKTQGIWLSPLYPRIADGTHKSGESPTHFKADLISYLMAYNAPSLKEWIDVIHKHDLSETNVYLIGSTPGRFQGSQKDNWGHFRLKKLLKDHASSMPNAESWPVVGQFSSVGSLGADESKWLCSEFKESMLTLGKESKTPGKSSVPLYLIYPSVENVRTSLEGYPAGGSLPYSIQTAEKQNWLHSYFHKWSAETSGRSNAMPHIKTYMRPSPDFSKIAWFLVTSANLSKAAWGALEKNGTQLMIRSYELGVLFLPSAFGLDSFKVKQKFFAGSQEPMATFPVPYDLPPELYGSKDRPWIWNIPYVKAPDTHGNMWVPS
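Signal: AlphaScreen proximity between streptavidin donor and anti-FITC acceptor beads on intact substrate. Reaction: Tdp1 1 nM, substrate 15 nM final, 5 min RT after 15 min compound preincubation.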
* marks the source's active call; other numbers are inactive results; ? = inconclusive; . = no result shown; [ ] = remark or other dose. Unless noted, calls come from the whole dose curve; as a rule, active = well fitted curve in the direction sought with a large enough effect; inconclusive = small, poorly fitted or top-dose-only effect, or another doubt; inactive = no such curve, though single readings can be large; an effect the other way counts as inactive or inconclusive.

SMILES	TGFb SMAD3 inh	TDP1 cell CPT	IL-1B inflam inh	DT40 TDP1 no CPT	HepG2 tox	TDP1 block
O=C(/C(=C/c1ccccc1)n1cncn1)c1ccc(Cl)cc1Cl	?	6%	-100*	?	-18%	6%
CCc1ccc(S(=O)(=O)/N=C2\C=C(Nc3ccc(O)cc3)C(=O)c3ccccc32)cc1	0.89µM*	4.1µM*	-103*	3.3µM*	1.1µM*	13%
CCc1cccc2c(-c3ccccc3)nc(SCC(=O)Nc3ccccc3OC)nc12	-16%	?	.	18µM*	-7%	2%
COc1cccc(Nc2sc(C(=O)c3ccc(Cl)cc3)c(N)c2C(=O)NCc2ccc(C)cc2)c1	13µM*	2.9µM*	.	4.6µM*	-27%	5%
Cn1c(=O)c2c(nc(Br)n2Cc2ccc3ccccc3c2)n(C)c1=O	-9%	21µM*	-29	?	-8%	4%
CCC1c2ccc(C)n2CCN1C(=O)Nc1cc(Cl)ccc1OC (stereo not drawn)	1%	?	2	?	-35%	1%
C=C(NCc1ccccc1)c1ccccc1O	.	.	.	.	.	4%
CN1OC[C@@H]2CN(Cc3ccccc3)[C@H](c3cccc(Oc4ccccc4)c3)C[C@@H]21	?	26µM*	-9	23µM*	-25%	.
O=C(CP(=O)(c1ccccc1)c1ccccc1)Nc1cccc(CP(=O)(c2ccccc2)c2ccccc2)c1	0%	?	?	23µM*	-18%	6%
CC1=C(C(=O)OC2CCCC2)C(c2ccccc2C(F)(F)F)CC(=O)N1 (stereo not drawn)	0%	18µM*	.	15µM*	-55%	-2%
Cc1ccc(-c2nc3ccccc3o2)cc1NC(=S)NC(=O)c1cc2ccccc2o1	-12%	15µM*	13	15µM*	-3%	-2%
Cc1ccc(OCCN2C(=O)C(=O)c3cc(C)ccc32)cc1	7%	0.92µM*	120	?	-2%	7%
c1ccc(OCCN2C3=NCCN3c3ccccc32)cc1	7%	-27%	-4	?	-9%	4%
O=C(c1ccc(S(=O)(=O)c2cccc(Cl)c2)c([N+](=O)[O-])c1)N1CCN(c2ccccn2)CC1	11µM*	2.6µM*	-246*	2.3µM*	-97%	6%
COc1cc(C(=O)NCCSc2c(C)[nH]c3ccccc23)cc(OC)c1OC	-3%	?	.	15µM*	-25%	6%
COc1ccc(-c2cc(C)no2)cc1S(=O)(=O)Nc1cccc(CN2CCCC2)c1	-4%	1%	0	0%	-24%	1%
Cc1cccn2c(=O)c3cc(C(=O)NCCc4ccccc4)c(=N)n(Cc4ccco4)c3nc12	?	21µM*	4	10µM*	-17%	-18%
COc1ccc(S(=O)(=O)N2CCCCC2)cc1NC(=O)CCCOc1ccc(C)cc1	15%	?	3	?	0%	-1%
CCc1c(C)nc2ncnn2c1NCCc1ccc(OC)cc1	-6%	2.8µM*	-21	3.5µM*	-15%	-2%
CCN(CC)C(=S)SCC(=O)NC12CC3CC(CC(C3)C1)C2	-4%	?	?	?	-35%	-7%
Cc1ccc(-c2cnc(C3CC3)o2)cc1S(=O)(=O)Nc1ccc(F)cc1Cl	?	?	.	26µM*	-31%	6%
CNC(=S)N(Cc1cccs1)Cc1cc2cc(OC)c(OC)cc2[nH]c1=O	?	?	2	18µM*	-16%	8%
Nc1nc(Nc2cccc3ccccc23)nc(C2CCCC2=O)n1 (stereo not drawn)	.	.	.	.	.	-2%
CCN(CC)S(=O)(=O)c1ccc2c(c1)N(CC(=O)N1CCN(c3cccc(C(F)(F)F)c3)CC1)C(=O)CO2	?	?	.	21µM*	-32%	-1%
O=C(NCCOc1ccc(Cl)cc1)C1CCCCC1	10%	19%	-22	-23%	-2%	-3%
SMILES	TGFb SMAD3 inh	TDP1 cell CPT	IL-1B inflam inh	DT40 TDP1 no CPT	HepG2 tox	TDP1 block
Cc1ccc(NC(=O)CSc2nnc3ccc4ccccc4n23)cc1	-4%	-25%	.	?	9%	2%
O=S(=O)(O)c1cccc2c(N=Nc3ccc(O)c4ncccc34)cccc12	3%	?	0	11%	1%	.
CC1(C)S[C@@H]2[C@H](NC(=O)[C@H](N)c3ccccc3)C(=O)N2[C@H]1C(=O)OCOC(=O)[C@@H]1N2C(=O)C[C@H]2S(=O)(=O)C1(C)C	.	7%	.	1%	.	.
CC(C)CNc1ncnc2c1ncn2[C@H]1CN(Cc2ccc(C(=O)O)cc2)C[C@@H](CO)O1	-6%	4%	-1	10%	0%	.
CCc1nc2ccccc2c(C(=O)OCCN2C(=O)c3ccccc3C2=O)c1C	-25%	?	18	?	-34%	-2%
NC(=O)C(OC(=O)CNC(=O)C1CCCCC1)c1ccccc1 (stereo not drawn)	5%	-29%	.	-22%	14%	0%
COc1ccccc1NS(=O)(=O)c1cc(N/C(=N/S(=O)(=O)c2ccccc2)c2ccc(F)cc2)ccc1Cl	2%	.	?	21µM*	-11%	.
Cc1ccc(C(=O)NCCSc2c(C)[nH]c3ccccc23)cc1[N+](=O)[O-]	?	10µM*	-23	21µM*	-23%	-3%
O=C(NNc1cccc(Cl)n1)c1ccccc1CC[N+](=O)[O-]	0%	10µM*	-9	?	-9%	-3%
Cc1ccccc1NC(=O)c1cccc2nc3ccccc3nc12	2%	?	-18	23µM*	-25%	10%
COc1ccc(-c2nc(-c3ccccn3)nc(N3CCN(C)CC3)c2C#N)cc1	-13%	-2%	?	1%	-16%	7%

Screening results (PubChem)
